In the first experiment the target is T1, Ephrin type-B receptor 4 (Homo sapiens) (UniProt P54760).
T1 sequence (whole entry): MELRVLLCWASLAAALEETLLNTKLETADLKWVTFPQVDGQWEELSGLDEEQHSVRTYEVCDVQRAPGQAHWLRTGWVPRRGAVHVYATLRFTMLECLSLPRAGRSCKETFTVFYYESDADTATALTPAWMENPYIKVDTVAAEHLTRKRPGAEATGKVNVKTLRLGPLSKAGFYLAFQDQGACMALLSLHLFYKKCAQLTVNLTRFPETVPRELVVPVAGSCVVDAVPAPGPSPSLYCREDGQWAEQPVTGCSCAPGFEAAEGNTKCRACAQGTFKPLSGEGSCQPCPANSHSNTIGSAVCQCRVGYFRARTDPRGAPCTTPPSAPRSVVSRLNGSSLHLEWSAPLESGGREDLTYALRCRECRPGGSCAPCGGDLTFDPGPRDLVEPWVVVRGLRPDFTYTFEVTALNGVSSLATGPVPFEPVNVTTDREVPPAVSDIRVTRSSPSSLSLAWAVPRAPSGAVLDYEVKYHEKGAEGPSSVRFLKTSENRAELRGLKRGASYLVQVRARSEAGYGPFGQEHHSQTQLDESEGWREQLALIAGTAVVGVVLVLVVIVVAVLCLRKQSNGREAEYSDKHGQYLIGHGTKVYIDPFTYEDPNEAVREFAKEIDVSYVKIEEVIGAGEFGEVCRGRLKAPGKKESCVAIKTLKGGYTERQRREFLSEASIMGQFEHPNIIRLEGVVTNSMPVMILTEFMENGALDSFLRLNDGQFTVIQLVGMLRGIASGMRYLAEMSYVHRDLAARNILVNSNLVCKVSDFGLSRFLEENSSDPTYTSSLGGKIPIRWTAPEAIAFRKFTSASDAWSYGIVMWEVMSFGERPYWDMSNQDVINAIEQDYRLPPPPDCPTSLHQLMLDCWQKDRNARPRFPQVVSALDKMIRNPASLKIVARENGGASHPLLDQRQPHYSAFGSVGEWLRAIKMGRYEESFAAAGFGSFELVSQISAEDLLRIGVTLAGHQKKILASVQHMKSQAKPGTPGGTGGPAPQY
Conditions: at 0.1 µM.
Turning to `Cc1ccc(C(=O)NC2CC2)cc1-c1ccc2[nH]ncc2c1`, the inhibition was -2.42%.

For `COc1ccc(-c2nn3ncccc3c2-c2ccnc(Nc3cccc(C(F)(F)F)c3)n2)cc1`, the inhibition came out at 0.66%.

In the case of `CN(C)C(=O)O[C@@H]1CN[C@@H](C#Cc2cc3ncnc(Nc4ccc(OCc5cccc(F)c5)c(Cl)c4)c3s2)C1`, the inhibition was determined as 1.64%.

`CC(C)c1ccc2c(c1)NC(=O)/C2=N/Nc1ccc(S(N)(=O)=O)cc1`: the inhibition was 1.07%.

For `NS(=O)(=O)c1ccc(NC=C2C(=O)Nc3ccc4ncsc4c32)cc1`, the inhibition was 4.95%.

As for `C[C@@H](Oc1cc(-n2cnc3ccc(OCC4CCN(C)CC4)cc32)sc1C(N)=O)c1ccccc1C(F)(F)F`, the inhibition is -1.38%.

Consider `CN(C)c1cc2c(Nc3ccc4c(cnn4Cc4ccccc4)c3)ncnc2cn1`, for which the inhibition came to 0.91%.

Turning to `Cc1ccc(Nc2ccnc(Nc3cccc(C(N)=O)c3)n2)cc1O`, the inhibition came to 2.22%.

On to `CCS(=O)(=O)c1ccc(OC)c(Nc2nccc(N(C)c3ccc4c(C)n[nH]c4c3)n2)c1`, for which the inhibition is 17.4%.

In the case of `COC(=O)Nc1nc2cc(Oc3ccc(NC(=O)Nc4cccc(Br)c4)cc3)ccc2[nH]1`, the inhibition was 9.97%.

In the case of `CC(C)c1ccc(Nc2nccc(-c3cnn4ncccc34)n2)cc1`, the inhibition was 4.64%.

Consider `NS(=O)(=O)c1ccc(N/N=C2\C(=O)Nc3ccc(Cl)cc32)cc1`, for which the inhibition was found to be 1.05%.

As to `COc1cccc(-n2ncc3c(N/N=C/c4ccc(C)cc4)ncnc32)c1`, the inhibition turned out to be 3.6%.

In the case of `CCn1c(-c2nonc2N)nc2ccc(F)cc21`, the inhibition amounted to 1.64%.

Consider `COc1cc2ncnc(Nc3ccc4c(cnn4Cc4ccccc4)c3)c2cc1OC`, for which the inhibition worked out at 1.36%.

Consider `Nc1nccc(C#Cc2cncnc2Nc2ccc(OCc3cccc(F)c3)c(Cl)c2)n1`, for which the inhibition stood at 1.01%.

With `Cc1cc(-c2ccccn2)cc(C)c1/C=C/c1cncc(-c2nn[nH]n2)c1`, the inhibition worked out at 1.86%.

Regarding `CS(=O)(=O)Nc1cccc(-c2ccc3c(NC(=O)C4CC4)n[nH]c3c2)c1`, the inhibition worked out at 0.62%.

Regarding `O=C1Nc2ccc(-c3cccnc3)cc2C1=Cc1cc(Br)c(O)c(Br)c1`, the inhibition was 2.97%.

The target in the next experiment is T1, Ephrin type-B receptor 4 (Homo sapiens). Conditions: at 1 µM.
With `CN(C)C(=O)O[C@H]1CN[C@H](C#Cc2cc3ncnc(Nc4ccc(OCc5cccc(F)c5)c(Cl)c4)c3s2)C1`, the inhibition was 3.92%.

Consider `CCS(=O)(=O)c1ccc(OC)c(Nc2ncc(-c3cccc(OC)c3)o2)c1`, for which the inhibition stood at 11.9%.

Regarding `COc1cc2ncn(-c3cc(OCc4ccccc4S(C)(=O)=O)c(C#N)s3)c2cc1OC`, the inhibition is 17.1%.

Turning to `[O-][S+]1CCN(Cc2ccc(-c3ccc4ncnc(Nc5ccc(OCc6ccccc6)c(Cl)c5)c4c3)o2)CC1`, the inhibition is -0.05%.

With `OCc1ccc(-c2nc(-c3ccccn3)c(-c3ccc4c(c3)OCO4)[nH]2)cc1`, the inhibition came to 4.09%.

On to `COc1cc(/C=N/Nc2ncnc3c2cnn3C(C)C)ccc1O`, for which the inhibition was 21.4%.

On to `Nc1nccc(-c2c(-c3ccc(F)cc3)nn3cc(C(F)(F)F)ccc23)n1`, for which the inhibition is 1.91%.

`CN(C)CCCn1c(-c2nonc2N)nc2cnccc21`: the inhibition came to 2.2%.

With `COc1cc(Nc2nccc(-c3cnn4ncccc34)n2)cc(OC)c1`, the inhibition turned out to be 25.6%.

For `NS(=O)(=O)c1cccc(-c2cc3ccncc3cc2OCc2ccccc2)c1`, the inhibition was found to be 2.84%.

With `CN1CCN(C(=O)c2ccc(NC(=O)Nc3ccc(N(C)c4ccnc(Nc5ccc(CS(C)(=O)=O)cc5)n4)cc3)cc2)CC1`, the inhibition was 11%.

Regarding `Cc1ccc2c(c1)/C(=N/Nc1ccc(S(N)(=O)=O)cc1)C(=O)N2`, the inhibition amounted to 0.71%.

`Cc1ccc(NC(=O)CC2CC2)cc1-c1ccc(C(=O)NCC2CC2)cc1`: the inhibition came to 3.43%.

Take `CN(c1ccc(NC(=O)Nc2ccc(OC(F)(F)F)cc2)cc1)c1ccnc(Nc2cccc(S(N)(=O)=O)c2)n1`: the inhibition came to 30.7%.

In the case of `C[C@@H](Oc1cc(-n2cnc3ccc(OC[C@@H](O)CO)cc32)sc1C(N)=O)c1ccccc1Cl`, the inhibition was -0.4%.

As to `Cc1ccc(C(=O)NC2CC2)cc1-c1ccc2[nH]ncc2c1`, the inhibition was -0.31%.

`COc1ccc(-c2nn3ncccc3c2-c2ccnc(Nc3cccc(C(F)(F)F)c3)n2)cc1`: the inhibition stood at 5.01%.

For `CN(C)C(=O)O[C@@H]1CN[C@@H](C#Cc2cc3ncnc(Nc4ccc(OCc5cccc(F)c5)c(Cl)c4)c3s2)C1`, the inhibition worked out at 3.64%.

As for `CC(C)c1ccc2c(c1)NC(=O)/C2=N/Nc1ccc(S(N)(=O)=O)cc1`, the inhibition worked out at 0.29%.

Take `NS(=O)(=O)c1ccc(NC=C2C(=O)Nc3ccc4ncsc4c32)cc1`: the inhibition was 12.2%.

For the compound `C[C@@H](Oc1cc(-n2cnc3ccc(OCC4CCN(C)CC4)cc32)sc1C(N)=O)c1ccccc1C(F)(F)F`, the inhibition is 0.52%.

Consider `CN(C)c1cc2c(Nc3ccc4c(cnn4Cc4ccccc4)c3)ncnc2cn1`, for which the inhibition came to 2.11%.

Regarding `Cc1ccc(Nc2ccnc(Nc3cccc(C(N)=O)c3)n2)cc1O`, the inhibition worked out at 29.1%.

As a reminder, the inhibition is the drop in the measured response relative to a control, in per cent.

Values taken from ChEMBL document CHEMBL1961873, “Compounds: GSK PKIS; Assays: Nanosyn kinase panel” (2012).
